High-throughput results (PubChem)
HT1080NT lethal: kills 2HG-producing HT-1080-NT fibrosarcoma cells; HT-1080-NT fibrosarcoma viability, CellTiter-Glo ATP luminescence, 48 h; Potency, µM (highest dose often 46.1 µM), usual class: cytotoxic; 360,000 tested, 1.6% active; AID 686970;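 also: NT is the 2HG producing partner of a matched IDH1 knockdown line; nearly all actives have a fitted effect of over 55% in size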
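Fibrosarcoma NT cells, 750 per well in 5% FBS RPMI, were exposed to compound for 48 hours. Viability: CellTiter-Glo luminescence.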
SW480 rerep: inducers of DNA re-replication in SW480 colon cancer cells | SW480 DNA re-replication, Hoechst DNA content imaging, 48 h | Potency, µM (highest dose often 46.1 µM), actives largely listed as activators | 340,000 tested, 1.8% active | AID 624297; also: nearly all actives have a fitted effect of over 55% in size
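Image-based read-out: total Hoechst fluorescence of nuclei (405 nm excitation, 500-530 nm emission), with hits raising the fraction of high-intensity nuclei. SW480 colon cells incubated 48 hr with compounds at 37 C.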
HT1080 IDH1KD tx: toxicity to HT-1080 IDH1 knockdown cells (counter line); HT-1080 IDH1 knockdown viability, ATP luminescence, 48 h; Potency, µM (highest dose often 46.1 µM), hits mostly cytotoxic; 360,000 tested, 2% active
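In this qHTS, HT-1080 cells depleted of IDH1 are exposed for 48 h at 37 °C to compound titrations. Toxicity is scored from CellTiter-Glo luminescence, with DMSO as full viability and medium alone as none.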
KB-V1 cytotox: kills drug-selected multidrug resistant KB-V1 cells | KB-V1 MDR cells viability, CellTiter-Glo, 72 h | Potency, µM (doses to about 46.1 µM), most hits filed as cytotoxic | 400,000 tested, 3.4% active | AID 1347076; also: nearly all actives have a fitted effect of over 60% in size
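Cytotoxicity via CellTiter-Glo luminescence after 72 h compound exposure at 37 degrees C. Cells: drug-selected KB-V1 line, DMEM phenol-red free plus 10% FBS. Compounds tested at multiple concentrations; normalized data fitted to concentration-effect curves.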
KB-3-1 tox: KB-3-1 parental cell cytotoxicity | KB-3-1 viability, CellTiter-Glo ATP luminescence, 72 h | Potency, µM (highest dose often 46.1 µM), most hits filed as cytotoxic | 400,000 tested, 1.4% active | AID 1347075; also: nearly all actives have a fitted effect of over 60% in size
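KB-3-1 parental drug-naive adenocarcinoma cells in DMEM/10% FBS, incubated 72 h at 37 C with pin-transferred compounds across a concentration series. Viability by CellTiter-Glo luminescence; concentration-response curves fitted after normalization.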
MCF10A rerep: inducers of DNA re-replication in MCF 10A breast cells. MCF 10A DNA re-replication, Hoechst nuclear intensity, 48 h. AID 624296. Potency, µM (highest dose often 46.1 µM), usual class: activators. 350,000 tested, 2.9% active; also: nearly all actives have a fitted effect of over 50% in size
Of the large screens only hits and unclear results are named; the others gave an inactive call; ! = not active in a repeat. This is a sample that favours compounds with a hit; in the whole collection about 8% have one here. Calls follow the shape of the dose curve; as a rule, active = well fitted curve in the direction sought with a large enough effect; inconclusive = small, poorly fitted or top-dose-only effect, or another doubt; inactive = no such curve, though single readings can be large; an effect the other way counts as inactive or inconclusive.

Cc1sc(NC(=O)CN2CCOCC2)nc1-c1ccc2c(c1)CCN2S(=O)(=O)c1ccccc1	HT1080NT lethal inconclusive, HT1080 IDH1KD tx inconclusive, KB-V1 cytotox 4.11µM, KB-3-1 tox inconclusive, MCF10A rerep inconclusive
FC(F)(F)c1cccc(Oc2nc(-c3ccccc3)nnc2C(F)(F)F)c1	MCF10A rerep 14.6µM
CCOC(=O)N/N=C/c1cc(C)n(-c2cccc3ccccc23)c1C	KB-V1 cytotox inconclusive, MCF10A rerep inconclusive
Cc1cc(C)n2ncc(C(=O)Nc3ccccc3)c2n1	KB-V1 cytotox inconclusive (no result: HT1080NT lethal, SW480 rerep, HT1080 IDH1KD tx, MCF10A rerep)
O=C(O)c1ccccc1NS(=O)(=O)c1cccc(C(F)(F)F)c1	none
CCC(c1nc2ccccc2c(=O)n1-c1nc2ccccc2s1)N1C(=O)c2ccccc2C1=O (stereo not given)	SW480 rerep 7.3µM, KB-V1 cytotox 3.7µM, KB-3-1 tox inconclusive
Cc1cc2oc(=O)cc(CN3CCN(S(=O)(=O)c4cccs4)CC3)c2cc1C	MCF10A rerep inconclusive
Cc1cccc(-c2nc(=S)c3c(n2Cc2ccco2)CCCC3)c1	SW480 rerep inconclusive
Cc1cccc(Cn2c(SCc3ccc(C(=O)NCc4ccccc4F)cc3)nc3cccnc32)c1	KB-V1 cytotox 15µM, KB-3-1 tox inconclusive (no result: HT1080NT lethal, SW480 rerep, HT1080 IDH1KD tx, MCF10A rerep)
O=C(Nc1cccc(-c2cccc(Cl)c2)c1)C1CCN(CC2CCOC2)CC1 (stereo not given)	HT1080NT lethal 18.4µM, HT1080 IDH1KD tx inconclusive, KB-3-1 tox inconclusive
CC(=O)N1CCN(C(=O)CSc2ncnc3sc(C)c(C)c23)CC1	KB-V1 cytotox 14.6µM, KB-3-1 tox inconclusive
CCc1ccc(OCC(=O)N/N=C(\C)c2ccccc2OC(F)F)cc1	KB-V1 cytotox 16µM, MCF10A rerep inconclusive
CN(C)/C=C/C(=O)c1ccccc1	none
CN(C)c1ccc(/C=C/c2ccnc3cc(Cl)cc(Cl)c23)cc1	none (no result: HT1080NT lethal, SW480 rerep, HT1080 IDH1KD tx, MCF10A rerep)
CCc1ccc(S(=O)(=O)c2nnn3c2nc(Nc2ccc(C)c(Cl)c2)c2sccc23)cc1	none (no result: HT1080NT lethal, SW480 rerep, HT1080 IDH1KD tx, MCF10A rerep)
Cc1ccc(-n2c(SCc3ccc([N+](=O)[O-])cc3)nc3ccccc3c2=O)cc1	MCF10A rerep inconclusive
COc1cc(OC)c(NC(=O)NCCn2nnc3cc(S(=O)(=O)N(C)C)ccc32)cc1Cl	none (no result: HT1080NT lethal, SW480 rerep, HT1080 IDH1KD tx, MCF10A rerep)
CCc1cccc(C)c1NC(=O)CCS(=O)(=O)c1ccc2c(c1)oc(=O)n2C	none (no result: HT1080NT lethal, SW480 rerep, HT1080 IDH1KD tx, MCF10A rerep)
Cc1cccc(NC(=O)CSc2ncc(-c3ccc(Br)cc3)[nH]2)c1	none (no result: HT1080NT lethal, SW480 rerep, HT1080 IDH1KD tx, MCF10A rerep)
CCN1CCN(C(=O)C(C)Sc2nnc3nc(C)cc(C)n23)CC1 (stereo not given)	none
COc1ccccc1Nc1c2c(nc3ccccc13)CCC2	HT1080NT lethal inconclusive, SW480 rerep 15µM, HT1080 IDH1KD tx inconclusive, KB-V1 cytotox inconclusive, KB-3-1 tox inconclusive, MCF10A rerep 12µM
O=Nc1c(-c2ccccc2)cc2ccccn12	MCF10A rerep inconclusive
CCCn1nnnc1NCc1ccccc1OCc1ccc(F)cc1	SW480 rerep inconclusive, KB-V1 cytotox inconclusive, MCF10A rerep 23.1µM
O=C(COc1cccc2c1CCN(Cc1ccc(Br)cc1)C2=O)NCc1ccco1	KB-V1 cytotox 2.6µM, KB-3-1 tox inconclusive
Nc1ccc(C(=O)N/N=C2\CCCc3c2[nH]c2ccccc32)cc1	KB-3-1 tox inconclusive
CCC(NC(=O)CCl)c1ccc(C)cc1 (stereo not given)	HT1080NT lethal inconclusive, HT1080 IDH1KD tx inconclusive, KB-V1 cytotox inconclusive, KB-3-1 tox 20.6µM
Cc1cccc(C)c1NC(=O)N1CCC(c2nc3ccccc3o2)CC1	KB-V1 cytotox 21µM
CCOc1ccccc1NC(=O)CN(c1ccc(OC)cc1)S(=O)(=O)c1c(C)noc1C	HT1080NT lethal 5.17µM, SW480 rerep 5.8µM, HT1080 IDH1KD tx 5.17µM, KB-V1 cytotox 2.59µM, KB-3-1 tox 5.8µM, MCF10A rerep 6.51µM
Cn1nc(C(F)(F)F)c(/C=N/OC(=O)c2ccccc2Cl)c1SCc1ccccc1Cl	HT1080NT lethal inconclusive, SW480 rerep inconclusive, KB-V1 cytotox inconclusive, KB-3-1 tox inconclusive
CC(C)Cn1c(C(C)C)nc([N+](=O)[O-])c1S(=O)(=O)c1ccc(F)cc1	HT1080NT lethal 3.55µM, SW480 rerep 18.4µM, HT1080 IDH1KD tx 7.08µM, KB-V1 cytotox inconclusive, KB-3-1 tox inconclusive, MCF10A rerep 20.6µM
COc1ccc(C(C[N+](=O)[O-])c2c(-c3ccccc3)cc3ccccn23)cc1 (stereo not given)	SW480 rerep inconclusive, KB-V1 cytotox inconclusive, KB-3-1 tox inconclusive, MCF10A rerep 18µM
CSc1cccc(CN2CCCC(CO)(Cc3cccc(Cl)c3)C2)c1 (stereo not given)	none
O=C(CSc1nnc(C2CC2)n1C1CC1)Nc1cccc(Br)c1	KB-3-1 tox inconclusive
Cc1nc2ccccc2n1CC(O)COC1CCCCC1 (stereo not given)	KB-V1 cytotox 16µM
Cc1ccccc1NC(=O)c1nc(S(=O)(=O)Cc2ccccc2F)ncc1Cl	KB-3-1 tox inconclusive (no result: HT1080NT lethal, SW480 rerep, HT1080 IDH1KD tx, MCF10A rerep)
CCc1nc2c(sc3nc4c(cc32)COC(C)(C)C4)c(=O)n1Cc1ccco1	HT1080NT lethal inconclusive, KB-V1 cytotox 12µM, KB-3-1 tox inconclusive
CCCC(O)(c1ccc(Cl)cc1)C(CN1CCOCC1)c1ccc(Cl)cc1 (stereo not given)	HT1080NT lethal inconclusive, SW480 rerep inconclusive, HT1080 IDH1KD tx inconclusive, KB-V1 cytotox 16.4µM, KB-3-1 tox inconclusive, MCF10A rerep inconclusive
COC(=O)Nc1nc2c(s1)CCCC2	none
COc1ccc(N2CCN(C(CNC(=O)COc3ccccc3)c3ccco3)CC2)cc1 (stereo not given)	KB-V1 cytotox inconclusive, KB-3-1 tox inconclusive
O=C(COc1ccc(-c2nnco2)cc1)Nc1cc([N+](=O)[O-])ccc1F	none
CNC(=O)NC(=O)C(NC1CCCc2ccccc21)c1ccccc1 (stereo not given)	SW480 rerep inconclusive, MCF10A rerep inconclusive
COC(=O)C(C(=O)OC)C(C[N+](=O)[O-])c1ccc(OC)c(OC)c1 (stereo not given)	none
Cc1c(C(=O)NCc2ccc3c(c2)OCCO3)sc(=O)n1Cc1cccc(C(F)(F)F)c1	HT1080 IDH1KD tx inconclusive, KB-V1 cytotox 7.3µM, KB-3-1 tox inconclusive (no result: SW480 rerep, MCF10A rerep)
Cc1ccc2nc(NNC(=O)c3ccc(S(=O)(=O)N4CCc5ccccc5C4)cc3)sc2c1	HT1080NT lethal inconclusive, SW480 rerep inconclusive, HT1080 IDH1KD tx 4.6µM, KB-3-1 tox inconclusive, MCF10A rerep 9.2µM
CCCC(NC(=O)CCl)c1ccccc1 (stereo not given)	HT1080NT lethal inconclusive, HT1080 IDH1KD tx inconclusive
